Source: PubChem BioAssay (National Center for Advancing Translational Sciences (NCATS))
USP2a block – USP2a (human) protease inhibition; Potency, µM (series often up to 38.3 µM), most hits filed as inhibitors; AID 463254; actives 0.01% (n = 330,000); USP2 core, Ub-CHOP2 coupled fluorogenic reporter, 485/531
Target sequence (O75604 whole entry, looked up): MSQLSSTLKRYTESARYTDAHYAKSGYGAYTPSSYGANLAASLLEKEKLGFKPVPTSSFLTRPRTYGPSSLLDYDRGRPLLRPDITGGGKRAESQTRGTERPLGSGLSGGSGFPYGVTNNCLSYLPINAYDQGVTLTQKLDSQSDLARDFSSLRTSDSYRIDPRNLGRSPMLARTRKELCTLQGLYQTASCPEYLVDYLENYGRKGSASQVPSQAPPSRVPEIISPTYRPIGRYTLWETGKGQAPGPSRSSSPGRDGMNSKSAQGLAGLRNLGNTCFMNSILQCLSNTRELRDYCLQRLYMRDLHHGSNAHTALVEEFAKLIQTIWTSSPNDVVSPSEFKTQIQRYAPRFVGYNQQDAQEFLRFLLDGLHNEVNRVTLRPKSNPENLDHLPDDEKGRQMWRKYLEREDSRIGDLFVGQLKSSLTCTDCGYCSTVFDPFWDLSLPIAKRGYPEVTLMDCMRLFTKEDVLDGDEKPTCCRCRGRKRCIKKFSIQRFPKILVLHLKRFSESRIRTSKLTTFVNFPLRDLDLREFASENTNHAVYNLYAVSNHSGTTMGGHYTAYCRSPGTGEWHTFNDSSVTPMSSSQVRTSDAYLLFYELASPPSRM
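USP2 core (10nM final) preincubated 30min RT with compound in 20mM Tris-HCl pH 8.0, 2mM CaCl2, 2mM beta-mercaptoethanol, 0.05% CHAPS; 25nM Ub-CHOP2 plus 25nM reporter substrate added, fluorescence (Ex485/Em531) read after 60min.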
PKM2 activator – increases activity of human pyruvate kinase M2 | actives 0.34% (n = 260,000) | purified PKM2, Kinase-Glo ATP luminescence, activation; response scale: 0% is enzyme alone, no compound | AID 1631 | Potency, µM (top dose mostly 57.5 µM), usual class: activators | P14618; also: nearly all actives have a fitted effect of over 55% in size
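ATP formation by purified human PK-M2, quantified via coupled luciferase luminescence after 1 h at room temperature with 0.1 mM ADP and 0.5 mM PEP final.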
Pin1 inhibitor – blocks the human prolyl isomerase Pin1. Q13526. Pin1 FP peptide displacement, HiFluor488, 10 min. Potency, µM (titrated, usually from 115 µM), actives largely listed as inhibitors. actives 0.009% (n = 390,000). AID 504891; active = well fitted inhibition curve with a large enough effect in the polarisation, with a control signal flat, not every such curve was filed as active; inconclusive = small, poorly fitted or top-dose-only effect, or effect the other way, or a change in a side signal; inactive = no such curve, though single readings can be large or run the other way; the % refers to the polarisation
Target sequence (Q13526 whole entry, looked up): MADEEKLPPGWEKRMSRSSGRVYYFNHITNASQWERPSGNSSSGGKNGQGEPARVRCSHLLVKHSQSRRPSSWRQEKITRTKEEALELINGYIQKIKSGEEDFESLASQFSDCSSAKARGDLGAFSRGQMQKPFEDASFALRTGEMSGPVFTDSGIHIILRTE
a7 integrin act – integrin-mediated muscular dystrophy alleviation activation | AID 624291 | Potency, µM (top dose mostly 38.3 µM), actives largely listed as activators | alpha7betagal myoblasts, beta-gal FDG fluorescence, 48 h | actives 0.064% (n = 350,000); also: nearly all actives have a fitted effect of over 60% in size
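alpha7betagal+/- myoblasts (passage 13, 250/well) treated 48 h at 37C with compounds at 1:260 dilution of DMSO stock. Lysed, then beta-galactosidase activity read as FDG fluorescence (ex 480/em 540) after 30 min, with pre-read for autofluorescence.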
IL2 activator – activators of IL-2 | IL-2 activation reporter assay, cell-based qHTS; stimulated with anti-CD3/CD4/CD28 beads; in transgenic mouse T cells | activation, % (series mostly up to about 46 µM) | actives 0.065% (n = 360,000); in the data active = activation above about 50%; inconclusive = mostly about 30% to 49%
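Readout is EGFP and DsRed signal by fluorescent plate cytometry after 18 h at 37 degrees C. Transgenic mouse T cells (750/well) received compound for 60 min before bead stimulation (anti-CD3, anti-CD4, anti-CD28); memory T cells served as non-tolerant control.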
ClpP mod – qHTS Assay for Activators of ClpP; ATP-dependent Clp protease proteolytic subunit (Bacillus subtilis (strain 168)), P80244; purified B. subtilis ClpP, FRET peptide cleavage, 20 min; Potency, µM (doses to about 57.5 µM); actives 1.9% (n = 340,000); AID 651965, 2013; active = well fitted falling curve with a large enough effect; inconclusive = small, poorly fitted or top-dose-only effect; inactive = no such curve, though single readings can be large or run the other way; also: the source files actives as falling curves though it sought activators and does not explain the sign; nearly all actives have a fitted effect of over 65% in size
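ClpP 10 microg/mL final, pH 8 Tris/KCl buffer with BSA, glycerol, Tween-20; compound pinned in; FRET-FV substrate; RT 20 min; Ex320/Em430; ΔFRET vs ADEP 5.8 microM, DMSO, no enzyme.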
A number is an active result; 0 = inactive; ? = inconclusive; - = no result given; [ ] = dose if it differs, or a comment. Sampled rows, rich in hits. Any-hit rate of the full collection: about 1.9%. Unless noted, calls follow the shape of the dose curve; as a rule, active = well fitted curve in the direction sought with a large enough effect; inconclusive = small, poorly fitted or top-dose-only effect, or another doubt; inactive = no such curve, though single readings can be large; an effect the other way counts as inactive or inconclusive.

SMILES | USP2a block | PKM2 activator | Pin1 inhibitor | a7 integrin act | IL2 activator | ClpP mod
CCOC(=O)c1cnc(-n2nc(C)cc2C)nc1Nc1ccc(C)cc1 | 0 | 0 | 0 | 0 | 0 | 0
Nc1c2c(nc3ccn(-c4ccccc4)c(=O)c13)CCCCC2 | 0 | 0 | 0 | 0 | 0 | 28µM
CCN(CC)CCCNC(=O)c1oc2c(c1C)-c1nn(Cc3ccc(Cl)cc3)cc1CC2 | - | - | 0 | - | - | 15.8µM
COc1ccc2c(COC(=O)[C@@H]3CCCN3S(=O)(=O)c3ccc(Cl)cc3)cc(=O)oc2c1 | 0 | - | 0 | 0 | 0 | 25µM
CCCn1c2c(c(O)c(C(=O)NC)c1=O)CCCC2 | 0 | 0 | ? | 0 | 0 | 0
C=CCn1c(C)cc(C(=O)COc2ccc(C)nc2[N+](=O)[O-])c1C | 0 | 0 | 0 | 0 | 0 | 3.98µM
CCC(=O)Nc1c(C#N)c2nc3ccccc3nc2n1-c1ccccc1C | 0 | 0 | 0 | 0 | 0 | 3.55µM
COc1ccc(-c2cc(C(=O)N3CCN(c4ncccn4)CC3)c3ccccc3n2)cc1OC | 0 | - | 0 | 0 | 0 | 0
CCc1ccc(NC(=O)CSc2nc(=O)n3cc(C)ccc3n2)cc1 | 0 | - | 0 | 0 | 0 | 25µM
O=C(NCc1ccccc1Br)c1cccs1 | - | - | - | - | 0 | 0
CC(=O)Nc1ccc(S(=O)(=O)Nc2nc3ccccc3nc2Nc2cccc(O)c2)cc1 | 0 | 0 | 0 | 0 | 0 | -
CCc1ccc(N2CC(C(=O)N3CCN(c4ccc([N+](=O)[O-])cc4)CC3)CC2=O)cc1 (stereo not given) | - | - | - | 0 | 0 | 0
COCCNC(=O)Cn1c(-c2cccs2)cc2cc(Cl)ccc21 | - | - | 0 | - | - | 28µM
O=C(Nc1cccc(-c2nnc(-c3ccco3)o2)c1)c1ccccc1 | 0 | 0 | 0 | 0 | 0 | -
COc1ccc(C(CNC(=O)C(C)Oc2ccc(Br)cc2)N2CCOCC2)cc1 (stereo not given) | 0 | - | 0 | 0 | 0 | 28µM
COc1ccccc1N1CCN(C(=O)c2cc3c(s2)-c2ccccc2OC3)CC1 | 0 | 0 | 0 | 0 | 0 | 14µM
COc1ccccc1C(=O)NC1=NC(c2ccc(Br)cc2)CC(=O)N1 (stereo not given) | - | - | 0 | - | - | 32µM
COc1cc(-c2ccc3ncnc(N(C)Cc4csc(C)n4)c3c2)cc(OC)c1OC | - | - | 0 | - | - | -
COc1ccc(-c2nc3c(c4c2C[C@H](c2ccccc2)OC4)CN(S(=O)(=O)c2ccc(C)cc2)CC3)c(C)c1 | - | 0[11.5 µM] | - | - | - | -
CCCSCCCNC(=O)Cn1c(-c2cccs2)cc2ccccc21 | - | - | 0 | - | - | 28µM
CCOC(=O)Cc1csc(NC(=O)c2cc(C)c(C)s2)n1 | 0 | - | 0 | 0 | 0 | 28µM
COC(=O)C1CCN(C(=O)c2oc3c(Cl)cc(C)cc3c2C)CC1 | 0 | - | 0 | 0 | 0 | 0
O=C(Nc1cc(Br)ccc1O)C1CC(c2ccccc2Cl)=NO1 (stereo not given) | 0 | 0 | 0 | 13µM | 0 | 0
CCN(CC)c1ccc(NC(=O)C2COc3ccc(OC)cc3C2)c(C)c1 (stereo not given) | - | - | 0 | - | - | 0
Cc1cc(N2CCC(C)CC2)n2ncc(-c3ccccc3)c2n1 | 0 | 0 | 0 | 0 | 0 | 31.6µM
SMILES | USP2a block | PKM2 activator | Pin1 inhibitor | a7 integrin act | IL2 activator | ClpP mod
CNc1nc(C#N)nc(Nc2ccccc2)n1 | - | - | 0 | - | - | -
CC(=O)Nc1ccc(S(=O)(=O)c2ccc(C)cc2)cc1 | 0 | 14µM | 0 | 0 | 0 | -
O=C(Nc1nnc(-c2ccc(Cl)cc2)o1)Nc1ccccc1Cl | 0 | 0 | 0 | 0 | 0 | 28µM
COCCCNC(=O)CSc1nc2ccccc2c(=O)n1Cc1ccc2c(c1)OCO2 | 0 | 0 | 0 | 0 | 0 | 28.2µM
C#CCOC(=O)Nc1cccn(Cc2c(Cl)cccc2Cl)c1=O | 0 | 0 | 0 | 0 | 0 | ?
O=C(CNC(=O)c1ccccc1)N[C@H](C(=O)Nc1cc(C(F)(F)F)ccc1Cl)c1ccccc1 | - | - | 0 | - | - | -
CCOC(=O)c1c(NC(=O)c2ccco2)n(C2CCCCC2)c2nc3ccccc3nc12 | 0 | 0 | ? | 0 | 0 | 28µM
Cn1c(/C=N/O)nc2ccccc21 | 0 | 0 | 0 | ? | 0 | 0
O=C1CCC[C@@H]2[C@@H](Cc3ccccc3)[C@@H](Nc3ccccc3)C[C@@H]3CCN1[C@@H]32 | - | - | - | - | - | 0
N#Cc1nc(-c2ccc(Cl)cc2)oc1NCc1ccco1 | 0 | 0 | 0 | 0 | 0 | 11.2µM
CCOc1ccccc1-c1nc(-c2ccc(-c3ccccc3)nc2OCC)no1 | - | - | ? | - | - | 12.6µM
Cc1ccnc2ccc([N+](=O)[O-])cc12 | - | - | - | - | - | 0
CCn1cc(C(=O)NCc2ccncc2)c(=O)c2cc(F)c(N3CCN(C(=O)c4ccco4)CC3)cc21 | 0 | 0 | 0 | 0 | 0 | -
CCOC(=O)CSc1nc(-c2ccc3c(c2)OCO3)ccc1C#N | 0 | 0 | 0 | 0 | 0 | 25.1µM
O=C(Nc1cccc(-c2nnc(-c3ccco3)o2)c1)C(c1ccccc1)c1ccccc1 | 0 | 0 | 0 | ? | 0 | 11µM
CCOc1ccc2[nH]c(=O)c(CN(CCO)C(=O)c3ccccc3F)cc2c1 | 0 | 0 | 0 | 0 | 0 | 32µM
Cc1ccc(C)c(CN2C(=O)c3ccccc3S(=O)c3ccc(C(=O)NCCc4ccc(Cl)cc4)cc32)c1 (stereo not given) | - | - | 0 | - | - | 0
CC(C)C(=O)NC(c1ccco1)c1c(O)ccc2ccccc12 (stereo not given) | 0 | 0 | 0 | 0 | 0 | 22µM
CCOc1cccc(-c2nn(-c3ccccc3)cc2/C=C(/C#N)C(=O)NCCCn2ccnc2)c1 | 0 | 0 | 0 | 0 | 0 | 25µM
Cc1ccc(-n2c(N)c(C(=O)NCc3ccco3)sc2=S)cc1 | 0 | 0 | 0 | 0 | 0 | 0
CN(Cc1cccs1)c1ncnc2ccc(-c3ccc4cnn(C)c4c3)cc12 | - | - | 0 | - | - | -
Cc1cc(O)c2c(C)c(CC(=O)N3CCCCC3)c(=O)oc2c1 | - | - | 0 | - | - | 0
COc1ccc2nc3c(cc2c1)c(NC(=O)C1CCCO1)nn3CC(C)C (stereo not given) | 0 | 0 | 0 | 0 | 0 | 22µM
O=C(Nc1nnc(-c2ccc(Cl)cc2)o1)C1CCCCC1 | 0 | 0 | 0 | 0 | 0 | 0
